Hits are enriched below; roughly 2.8% of the tested compounds scored in any of these assays.
IP6K1 inh – inhibitors of human IP6K1. activity change, % (series mostly up to about 58 µM). 0.81% of 140,000 active. IP6K1 kinase, ADP-Glo luminescence, 2 h; active compounds read low. Q92551. AID 1645851; in the data active = activity change below about -25%
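ADP-Glo luminescence measures ADP made by human IP6K1 during a 2 h RT reaction with ATP/IP6 (mix at 1.3 mM/130 uM); top library doses 57.5 and 19.1 uM final.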
KDM5B inhibitor – KDM5B demethylase inhibition | Q9UGL1 | KDM5B demethylase, FDH-coupled NADH fluorescence (FDH is formaldehyde dehydrogenase) | Potency, µM (titrated, usually from 57.7 µM), hits mostly inhibitors | 2.6% of 220,000 active | AID 1347165; active = well fitted inhibition curve with a large enough effect; inconclusive = small, poorly fitted or top-dose-only effect; inactive = no such curve, though single readings can be large or run the other way; note: nearly all actives have a fitted effect of over 70% in size
Target sequence (Q9UGL1 whole entry, looked up): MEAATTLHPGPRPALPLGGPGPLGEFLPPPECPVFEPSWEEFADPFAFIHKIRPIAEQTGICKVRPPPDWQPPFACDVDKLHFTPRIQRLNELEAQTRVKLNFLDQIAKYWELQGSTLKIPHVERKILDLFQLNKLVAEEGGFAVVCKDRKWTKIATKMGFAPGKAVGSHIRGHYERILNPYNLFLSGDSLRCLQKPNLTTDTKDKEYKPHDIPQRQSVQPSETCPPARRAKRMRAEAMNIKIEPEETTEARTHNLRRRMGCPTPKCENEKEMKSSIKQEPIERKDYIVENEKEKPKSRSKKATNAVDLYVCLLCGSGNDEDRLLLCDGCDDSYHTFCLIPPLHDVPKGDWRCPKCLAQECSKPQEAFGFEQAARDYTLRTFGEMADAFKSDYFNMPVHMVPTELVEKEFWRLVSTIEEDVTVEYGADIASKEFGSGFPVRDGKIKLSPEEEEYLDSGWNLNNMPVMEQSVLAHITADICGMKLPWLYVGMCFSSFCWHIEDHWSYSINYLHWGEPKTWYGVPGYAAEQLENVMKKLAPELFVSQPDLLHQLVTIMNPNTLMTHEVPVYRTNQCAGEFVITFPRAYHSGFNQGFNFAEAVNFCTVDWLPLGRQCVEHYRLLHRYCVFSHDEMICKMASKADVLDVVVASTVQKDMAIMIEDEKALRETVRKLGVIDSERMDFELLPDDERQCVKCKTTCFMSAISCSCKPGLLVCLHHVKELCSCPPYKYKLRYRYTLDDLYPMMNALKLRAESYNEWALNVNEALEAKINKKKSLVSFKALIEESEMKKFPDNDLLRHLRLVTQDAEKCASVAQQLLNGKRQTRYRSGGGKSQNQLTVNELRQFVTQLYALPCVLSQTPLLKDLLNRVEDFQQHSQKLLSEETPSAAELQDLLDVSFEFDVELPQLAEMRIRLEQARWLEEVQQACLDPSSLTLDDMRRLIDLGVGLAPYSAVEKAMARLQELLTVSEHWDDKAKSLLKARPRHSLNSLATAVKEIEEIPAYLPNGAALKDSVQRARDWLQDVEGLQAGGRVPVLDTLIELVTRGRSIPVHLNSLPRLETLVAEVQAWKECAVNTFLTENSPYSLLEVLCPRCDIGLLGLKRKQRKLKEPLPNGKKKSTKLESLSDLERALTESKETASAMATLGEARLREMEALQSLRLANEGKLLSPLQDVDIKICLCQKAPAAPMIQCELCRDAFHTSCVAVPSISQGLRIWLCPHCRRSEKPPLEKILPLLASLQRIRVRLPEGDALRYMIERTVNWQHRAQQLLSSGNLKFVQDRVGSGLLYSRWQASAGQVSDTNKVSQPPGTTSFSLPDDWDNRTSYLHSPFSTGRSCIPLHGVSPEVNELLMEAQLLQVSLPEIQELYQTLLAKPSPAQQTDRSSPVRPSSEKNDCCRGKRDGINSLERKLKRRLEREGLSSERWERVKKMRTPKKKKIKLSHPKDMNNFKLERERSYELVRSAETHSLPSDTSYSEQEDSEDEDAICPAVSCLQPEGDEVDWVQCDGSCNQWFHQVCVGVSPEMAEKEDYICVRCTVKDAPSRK
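Inhibition is measured as reduced NADH fluorescence generation from FDH coupling to formaldehyde release. Truncated KDM5BΔAP at 200 nM final acts on H3K4me3 peptide (12.5 µM in substrate mix) in pH 7.5 HEPES buffer with Tween-20, 30 min, room temperature.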
Of the large screens only hits and unclear results are named; the others gave an inactive call.

COc1ccc(-c2nsc(NC(=O)c3oc4cc(C)c(C)cc4c3C)n2)cc1	none
CC1(COCC2CC2)COc2ccc(C(=O)NCc3ccncc3)cc2N1 (stereo not drawn)	KDM5B inhibitor inconclusive
O=C(NCC1CC1)c1cc(C2CC2)nc2onc(C3CCCN3)c12 (stereo not drawn)	KDM5B inhibitor 89.1µM
Cc1ccc(C2C(C#N)=C(N)Nc3ncnn32)cc1 (stereo not drawn)	none (no result: IP6K1 inh)
CCn1c(-n2nc(C)c(C)c2C)nc2c1c(=O)n(CC(=O)C(C)(C)C)c(=O)n2C	none (no result: IP6K1 inh)
O=C(CCCc1nc2ccccc2[nH]1)N1CCc2c(nc3cc(-c4ccccc4)[nH]n3c2=O)C1	KDM5B inhibitor 32µM
COCC1CN(C)CC12CCN(Cc1cc(C)nn1C)CC2 (stereo not drawn)	none
CSc1ccccc1C(=O)Nc1c(F)cc(F)cc1Br	none (no result: IP6K1 inh)
COc1ccc2[nH]c(=O)c(CCC(=O)N(C)CCc3ccccc3)cc2c1	KDM5B inhibitor 28µM
COc1ccc(C2Cn3nnc(-c4noc(-c5cc(F)ccc5F)n4)c3CO2)cc1 (stereo not drawn)	KDM5B inhibitor 17.8µM
CCOC(=O)C1CCCN(C(=O)c2cc3c(s2)CN(C2CCCC2)C3)C1 (stereo not drawn)	KDM5B inhibitor inconclusive
CN1CCN(c2ccc3ncc(Nc4ccc(OC(F)(F)F)cc4)n3n2)CC1	KDM5B inhibitor 31.6µM
Fc1ccc(-c2nnc3ccc(N4CCN(Cc5ccccc5)CC4)nn23)nc1	none
CCOC(=O)CSc1nc2c(c(=O)[nH]c(=O)n2C)n1CCC(C)C	none (no result: IP6K1 inh)
O=c1ncn(CC2CC2)c2ccc(-c3ccc4c(c3)OCO4)nc12	none
COCCN1CCCCCC(O)c2cc(C(=O)NC3CCC3)ccc21 (stereo not drawn)	KDM5B inhibitor 31.6µM
NC(=O)c1cccc(-c2ccc3c(n2)CN(Cc2ccc(F)cc2)C(=O)CO3)c1	KDM5B inhibitor 35µM
O=C(c1ccc(C(=O)N2CCC(N3CCCC3)CC2)c(Nc2ccccc2)c1)N1CCC(N2CCCC2)CC1	none (no result: KDM5B inhibitor)
COCCN1CCCCCC(O)c2cc(C(=O)N(C)Cc3ccc(N4CCCCC4)cc3)ccc21 (stereo not drawn)	KDM5B inhibitor 7.94µM
COc1cc(-c2ccnc3ncnn23)cc(OC)c1OC	KDM5B inhibitor inconclusive
CCCNC(=O)[C@@H]1CCCN1[C@@H](C(=O)NC)c1ccccc1	none
Cc1oc(-c2ccccc2)nc1CC(=O)NCCc1cccc(F)c1	none (no result: IP6K1 inh)
COCCn1c(=O)c2c(n1Cc1ccccc1)CN(Cc1ccc(C(C)C)cc1)CC2	KDM5B inhibitor inconclusive
O=C(NCc1nnc2n1C(C(=O)O)CC2)c1ccc(F)cc1 (stereo not drawn)	KDM5B inhibitor 44.7µM
CN(Cc1nc(-c2cccc(Cl)c2)no1)C1CCOCC1	none (no result: IP6K1 inh)
CC(C)NS(=O)(=O)c1cc(C(=O)O)cc(-c2ccc(C(=O)N(C)C)cc2)c1	none
CC1(C(=O)NCc2cccnc2)CCCc2cnc(NCc3ccccc3)nc21 (stereo not drawn)	KDM5B inhibitor inconclusive
O=C(Cc1ccc(Br)cc1)NCc1nnc2ccc(-c3ccccc3)nn12	KDM5B inhibitor inconclusive
O=C(NCc1ccnc2[nH]ccc12)c1ccccc1F	KDM5B inhibitor inconclusive
COc1cc2ncnc(Nc3cccc(O)c3)c2cc1OC	none (no result: KDM5B inhibitor)
CNC(=O)[C@@H](Cc1ccccc1)N1CCC[C@H]1C(=O)NCc1ccccn1	KDM5B inhibitor 28µM
COCc1ccc2c(c1)c(OC(C)(C)C(=O)NCCc1cccnc1)nn2CCC(C)C	KDM5B inhibitor inconclusive
C=CCNC(=O)c1cc2cccnn2n1	KDM5B inhibitor 31.6µM
CCN(CC)Cc1cnc2c(C(=O)NC3CCCN(C(C)=O)C3)cnn2c1 (stereo not drawn)	KDM5B inhibitor inconclusive
O=C(c1cc2ccccc2[nH]1)N1CCC2(CC1)CN(c1ncccn1)CC2CO (stereo not drawn)	KDM5B inhibitor inconclusive
O=C(Cc1c[nH]c2ncc(-c3cn[nH]c3)cc12)NCc1cccnc1	KDM5B inhibitor inconclusive
O=C(c1ccoc1)N1CCCN(c2nnc3ccc(Cl)cn23)CC1	KDM5B inhibitor inconclusive
CCNS(=O)(=O)c1ccc(C)c(C(=O)N2CCCC2c2ccc(OC)c(OC)c2)c1 (stereo not drawn)	none (no result: IP6K1 inh)
CC1Oc2ccc(NC(=O)COc3ccccc3)cc2CN(Cc2ccccc2Cl)C1=O (stereo not drawn)	none
COc1ccccc1-c1cccc(C(=O)N2CCC[C@H]2C(=O)NCc2ccccn2)c1	none (no result: KDM5B inhibitor)
Fc1ccccc1-c1noc(-c2nc(-c3ccc4c(c3)OCO4)no2)n1	KDM5B inhibitor 25.1µM
CCOc1cc(=O)n2c(c1C(=O)NCc1ccc(F)cc1Cl)CCCC2	none
COc1ccc(Cl)cc1NC(=O)CSc1nnc(-n2nc(C)cc2C)n1N	none (no result: IP6K1 inh)
O=C(Cn1nc2c(cc1=O)CCCCC2)NCCc1ccco1	none
O=C(Nc1ccc(I)cc1C(F)(F)F)c1cc(Cl)ccc1Cl	none (no result: IP6K1 inh)
CC(=O)Nc1ccc(CNC2CCCC(C(F)(F)F)C2)cc1 (stereo not drawn)	none (no result: IP6K1 inh)
O=C(Nc1ccc2nc(SCCOc3ccccc3Cl)sc2c1)c1cccs1	KDM5B inhibitor inconclusive
CC(C)N1C(=O)CO[C@H]2CCN(Cc3cccc(C#N)c3)CC[C@@H]21	none
Cc1ccc(CNc2oc(Cc3ccccc3)nc2C#N)cc1	none (no result: IP6K1 inh)
CCOC(=O)CCNC(=O)N1CCC(Oc2ncccc2C(=O)N(C)C)C1 (stereo not drawn)	none
CC(C)n1cc(-c2cc(C(=O)N3CCC(C)(C)C3)c3ccc(F)cc3n2)cn1	KDM5B inhibitor 32µM
COc1cc(F)ccc1-c1ccc2c(n1)c(=O)ncn2CCC(F)(F)F	KDM5B inhibitor inconclusive
O=C(NCc1cccnc1-n1cncn1)C1CC2(CCNCC2)CN1 (stereo not drawn)	none
O=C(Cc1cccnc1)N1CCc2c(nc3cc(-c4ccccc4)[nH]n3c2=O)C1	KDM5B inhibitor 28µM
COc1ccc(-c2nc(-c3nnn4c3COC(c3ccc(Cl)cc3)C4)no2)c(OC)c1 (stereo not drawn)	KDM5B inhibitor inconclusive
COCCN1CCCC2(CCN(C(=O)c3ncoc3C3CC3)C2)C1=O (stereo not drawn)	none
Cn1nc(C(=O)N2CCN(c3ncccn3)CC2)c2ccccc2c1=O	none (no result: IP6K1 inh)
Cc1ccc(S(=O)(=O)N2CCC3(CC2)NC(=O)c2ccccc2N3)cc1C	none (no result: IP6K1 inh)
COc1ccc2[nH]c(=O)c(CCC(=O)NCCN3CCCCCC3)cc2c1	KDM5B inhibitor 28µM
CN1C(=O)c2ccc(NC(=O)Cn3nc4c(cc3=O)CCCC4)cc2C1=O	KDM5B inhibitor 28.2µM
O=S(=O)(Nc1cccc(-c2ccc(N3CCCC3)nn2)c1)c1cccc(C(F)(F)F)c1	none (no result: IP6K1 inh)
CCOc1cc(S(=O)(=O)NCCO)ccc1Cl	none (no result: IP6K1 inh)
CCc1ccc(NC(=O)C2CC(=O)N(c3n[nH]c4cccc(F)c34)C2)cc1 (stereo not drawn)	KDM5B inhibitor 35µM
O=C(c1cccc2[nH]ccc12)N1CC(Oc2ccc(-c3nc(-c4ccccc4)no3)cc2)C1	KDM5B inhibitor 11.2µM
CC(C(=O)NCc1nnc2ccc(-c3ccccc3)nn12)c1ccccc1 (stereo not drawn)	KDM5B inhibitor 28.2µM
O=C1Nc2ccccc2/C1=C/c1csc(-c2ccccc2)n1	none (no result: IP6K1 inh)
O=C(NCc1cccs1)c1cc(-c2cccc(C(F)(F)F)c2)c2nncn2n1	KDM5B inhibitor 50µM
